From PubChem BioAssay (EPA / NIEHS)
“And” between values parts separate entries of the source, which are not always exact repeats. Equal values may be shown once. More than one record can exist for a structure, and the calls need not agree. The source made the active and inactive calls. How the source made its calls: active means hit-call score of the fitted dose curve at least 0.9, where 1 is the maximum; inactive means score below 0.9.

read-out: not listed separately; assay: BSK_IMphg_SRB.Mphg: Macrophage Viability Assessment in the BioMAP Diversity Plus: IMphg Assay (AID 2284295); details: primary human endothelial cells with macrophages
How it was run: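 Cytotoxicity read-out: parallel cultures fixed with 10% TCA, stained with 0.1% sulforhodamine B, read at 560 nm. System combines venular endothelium and macrophages; sampled 24 h post-dosing, fitted positively relative to DMSO control.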

SMILES | AC50 | outcome
O=C(CC(=O)C(F)(F)C(F)(F)C(F)(F)F)c1cccs1 | 43.1 µM (active) and 42.7 µM (active) | –
C=CC(=O)OCCC(F)(F)C(F)(F)C(F)(F)C(F)(F)C(F)(F)C(F)(F)C(F)(F)C(F)(F)F | – | inactive
O=C(O)CCC(F)(F)C(F)(F)C(F)(F)C(F)(F)C(F)(F)C(F)(F)F | – | inactive
O=C(O)CCC(F)(F)C(F)(F)C(F)(F)C(F)(F)C(F)(F)F | – | inactive
OCC(F)(F)C(F)(F)C(F)(F)C(F)(F)C(F)(F)C(F)(F)C(F)(F)C(F)(F)C(F)(F)C(F)(F)C(F)(F)F | 550 nM (active) and 521 nM (active) | –
O=P(O)(O)CCC(F)(F)C(F)(F)C(F)(F)C(F)(F)C(F)(F)C(F)(F)F | – | inactive
CN(CCO)S(=O)(=O)C(F)(F)C(F)(F)C(F)(F)C(F)(F)C(F)(F)C(F)(F)C(F)(F)C(F)(F)F | – | inactive
O=S(=O)(O)C(F)(F)C(F)(F)C(F)(F)C(F)(F)C(F)(F)C(F)(F)C(F)(F)C(F)(F)C(F)(F)C(F)(F)F | 668 nM (active) | inactive
CN(Cc1cnc2nc(N)nc(N)c2n1)c1ccc(C(=O)N[C@@H](CCC(=O)O)C(=O)O)cc1 | 3260 nM (active) | inactive
O=P(O)(O)CCC(F)(F)C(F)(F)C(F)(F)C(F)(F)C(F)(F)C(F)(F)C(F)(F)C(F)(F)F | – | inactive
O=C(O)C(F)(F)OC(F)(F)C(F)(F)OC(F)(F)C(F)(F)OC(F)(F)C(F)(F)C(F)(F)C(F)(F)F | 42.9 µM (active) and 45.1 µM (active) | –

system: not listed separately; assay: IUF_NPC2c_oligodendrocyte_migration_120hr: Leibniz Research Institute for Environmental Medicine (IUF) 120-hour Neural Progenitor Cell Migration Assay for Oligodendrocyte Migration (NPC2c) (AID 2284297); details: not given;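 further: O4-positive oligodendrocyte migration distance divided by radial glia migration distance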
How it was run: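 Human fetal neural progenitor spheres (0.3 mm) are plated on poly-D-lysine/laminin in N2 differentiation medium and exposed for 120 h, with half-medium renewal at day 3. Oligodendrocyte (O4+) migration distance comes from ICC imaging, normalised to radial glia migration.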

SMILES | outcome
O=C(CCCN1CCC(O)(c2ccc(Cl)cc2)CC1)c1ccc(F)cc1 | inactive
CC(=O)Nc1ccc(O)cc1 | inactive
CC(C)c1c(C(=O)Nc2ccccc2)c(-c2ccccc2)c(-c2ccc(F)cc2)n1CC[C@@H](O)C[C@@H](O)CC(=O)O | inactive
O=C1NS(=O)(=O)c2ccccc21 | inactive

system: not listed separately; assay: IUF_NPC2a_radial_glia_migration_120hr: Leibniz Research Institute for Environmental Medicine (IUF) 120-hour Neural Progenitor Cell Migration Assay for Radial Glia Migration (NPC2a) (AID 2284298); details: not given
How it was run: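 Human fetal-cortex neural progenitor spheres (0.3 mm) plated on poly-D-lysine/laminin in N2 differentiation medium, exposed 120 h at 37C with half-medium renewal at day 3. Radial glia migration distance (um) measured from Hoechst-stained nuclei images; DMSO baseline.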

SMILES | AC50 | outcome
O=C(CCCN1CCC(O)(c2ccc(Cl)cc2)CC1)c1ccc(F)cc1 | 15.9 µM (active) | –
CC(=O)Nc1ccc(O)cc1 | – | inactive
CC(C)c1c(C(=O)Nc2ccccc2)c(-c2ccccc2)c(-c2ccc(F)cc2)n1CC[C@@H](O)C[C@@H](O)CC(=O)O | – | inactive
O=C1NS(=O)(=O)c2ccccc21 | – | inactive

system: not listed separately; assay: IUF_NPC2a_radial_glia_migration_72hr: Leibniz Research Institute for Environmental Medicine (IUF) 72-hour Neural Progenitor Cell Migration Assay for Radial Glia Migration (NPC2a) (AID 2284299); details: not given
How it was run: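 Radial glia migration (µm, sphere core edge to migration front, four directions averaged) from brightfield images at 72 h; hNPC spheres differentiating on PDL/laminin in N2 medium, compound exposure at 7 concentrations from plating.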

SMILES | outcome
O=C(CCCN1CCC(O)(c2ccc(Cl)cc2)CC1)c1ccc(F)cc1 | inactive
CC(=O)Nc1ccc(O)cc1 | inactive
CC(C)c1c(C(=O)Nc2ccccc2)c(-c2ccccc2)c(-c2ccc(F)cc2)n1CC[C@@H](O)C[C@@H](O)CC(=O)O | inactive
O=C1NS(=O)(=O)c2ccccc21 | inactive

system: not listed separately; assay: IUF_NPC2b_neuronal_migration_120hr: Leibniz Research Institute for Environmental Medicine (IUF) 120-hour Neural Progenitor Cell Migration Assay for Neuron Migration (NPC2b) (AID 2284300); details: not given
Procedure: IUF_NPC2-5 is a cell-based, multiplexed assay that uses hNPC, a human primary neural progenitor cells, with measurements taken at 72 or 120 hours after chemical dosing in a 96-well plate. Human neural progenitor cells (hNPC) are generated from human fetal brain cortex at gestational week (GW) 16-19. In the neural progenitor cell migration and differentiation assay (NPC2-5), hNPCs grown as spheres are plated on an extracellular matrix and migrate and differentiate out of the sphere core. The processes radial glia migration, neuronal and oligodendrocyte migration as well as neuronal differentiation, neuronal morphology and oligodendrocyte differentiation are studied using automated phase contrast imaging and automated fluorescence imaging in combination with high content image analysis. In parallel, the cell viability is assessed using an alamar blue viability assay and the cytotoxicity using a lactate dehydrogenase dependent membrane integrity assay.IUF_NPC2b_neuronal_migration_120hr is one of 12 assay components measured from the IUF_NPC2-5 assay. Neuronal migration distance at 120 hr is the mean distance of all neurons from the edge of the sphere core to each individual neuron (see IUF_NPC3_neuronal_differentiation_120hr). Neuronal migration is normalized to radial glia migration distance at 120 hr.Data from the IUF_NPC2b_neuronal_migration_120hr component was analyzed at the endpoint IUF_NPC2b_neuronal_migration_120hr in the positive analysis fitting direction relative to DMSO as the negative control and baseline of activity. Using a type of migration reporter, gain or loss-of-signal activity can be used to understand developmental effects.
Culture protocol: After the cell expansion period the cells are cultured for up to four weeks in which they are passaged every week as described in 3.6. Between one to three days after passaging spheres at a size of 0.3 mm are picked for the test method. […] Therefore, half of the test condition solution (e.g. solvent control or compound dilution) is replaced by freshly prepared test condition solution.Test Method: Migration distance and cytotoxicity is determined after 72 hours based on brightfield images of each well. […] On the ICC images, migration after 120 hours, neuronal and oligodendrocyte number, neuronal morphology and neuron/oligodendrocyte specific migration is assessed. immunocytochemical staining (ICC) generates an image for each sphere. The plates are scanned using an automated high content imaging device and all nuclei and their positions are determined automatically based on their intensity and size. […]

SMILES | outcome
O=C(CCCN1CCC(O)(c2ccc(Cl)cc2)CC1)c1ccc(F)cc1 | inactive
CC(=O)Nc1ccc(O)cc1 | inactive
CC(C)c1c(C(=O)Nc2ccccc2)c(-c2ccccc2)c(-c2ccc(F)cc2)n1CC[C@@H](O)C[C@@H](O)CC(=O)O | inactive
O=C1NS(=O)(=O)c2ccccc21 | inactive

system: not listed separately; assay: IUF_NPC3_neuronal_differentiation_120hr: Leibniz Research Institute for Environmental Medicine (IUF) 120-hour Neuronal Differentiation Assay (NPC3) (AID 2284301); details: not given
How it was run: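 Neuronal differentiation of primary human neural progenitors measured by high-content imaging: percent TUBB3+ of Hoechst+ nuclei within migrated area at 120 h, seven-point serial dilution plus solvent control, gain or loss relative to DMSO.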

SMILES | outcome
O=C(CCCN1CCC(O)(c2ccc(Cl)cc2)CC1)c1ccc(F)cc1 | inactive
CC(=O)Nc1ccc(O)cc1 | inactive
CC(C)c1c(C(=O)Nc2ccccc2)c(-c2ccccc2)c(-c2ccc(F)cc2)n1CC[C@@H](O)C[C@@H](O)CC(=O)O | inactive
O=C1NS(=O)(=O)c2ccccc21 | inactive

system: not listed separately; assay: IUF_NPC4_neurite_length_120hr: Leibniz Research Institute for Environmental Medicine (IUF) 120-hour Neuronal Morphology Assay for Neurite Length (NPC4) (AID 2284302); details: not given
How it was run: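 Neurons from differentiating human fetal neural progenitor spheres are scored for average neurite length after five days of compound exposure. Fitting uses DMSO as negative control.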

SMILES | outcome
O=C(CCCN1CCC(O)(c2ccc(Cl)cc2)CC1)c1ccc(F)cc1 | inactive
CC(=O)Nc1ccc(O)cc1 | inactive
CC(C)c1c(C(=O)Nc2ccccc2)c(-c2ccccc2)c(-c2ccc(F)cc2)n1CC[C@@H](O)C[C@@H](O)CC(=O)O | inactive
O=C1NS(=O)(=O)c2ccccc21 | inactive

read-out: CD69, CD69 (gene 969); assay: BSK_LPS_CD69: BioMAP Diversity Plus: LPS Assay for CD69 Biomarker Activity (AID 2284303); details: primary human HUVEC with PBMC
How it was run: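 CD69 surface levels were read by ELISA after 24 h chemical treatment of an LPS-stimulated HUVEC plus PBMC co-culture; positive-direction fit against DMSO vehicle.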

SMILES | AC50 | outcome
Oc1c(Cl)cc(Cl)cc1Sc1cc(Cl)cc(Cl)c1O | 24.3 µM (active) and 27.4 µM (active) | –
O=C(CC(=O)C(F)(F)C(F)(F)C(F)(F)F)c1cccs1 | – | inactive
C=CC(=O)OCCC(F)(F)C(F)(F)C(F)(F)C(F)(F)C(F)(F)C(F)(F)C(F)(F)C(F)(F)F | – | inactive
O=C(O)CCC(F)(F)C(F)(F)C(F)(F)C(F)(F)C(F)(F)C(F)(F)F | – | inactive
O=C(O)CCC(F)(F)C(F)(F)C(F)(F)C(F)(F)C(F)(F)F | 5.95 µM (active) | inactive
OCC(F)(F)C(F)(F)C(F)(F)C(F)(F)C(F)(F)C(F)(F)C(F)(F)C(F)(F)C(F)(F)C(F)(F)C(F)(F)F | – | inactive
O=P(O)(O)CCC(F)(F)C(F)(F)C(F)(F)C(F)(F)C(F)(F)C(F)(F)F | – | inactive
CN(CCO)S(=O)(=O)C(F)(F)C(F)(F)C(F)(F)C(F)(F)C(F)(F)C(F)(F)C(F)(F)C(F)(F)F | – | inactive
Oc1ccc(Cc2ccccc2O)cc1 | – | inactive
CCCCCCCCCCCC | 30.1 µM (active) | inactive
O=S(=O)(O)C(F)(F)C(F)(F)C(F)(F)C(F)(F)C(F)(F)C(F)(F)C(F)(F)C(F)(F)C(F)(F)C(F)(F)F | 14.6 µM (active) and 3.91 µM (active) | –
CN(Cc1cnc2nc(N)nc(N)c2n1)c1ccc(C(=O)N[C@@H](CCC(=O)O)C(=O)O)cc1 | – | inactive
O=C1NS(=O)(=O)c2ccccc21 | – | inactive
O=P(O)(O)CCC(F)(F)C(F)(F)C(F)(F)C(F)(F)C(F)(F)C(F)(F)C(F)(F)C(F)(F)F | – | inactive
O=C(O)C(F)(F)OC(F)(F)C(F)(F)OC(F)(F)C(F)(F)OC(F)(F)C(F)(F)C(F)(F)C(F)(F)F | 39.9 µM (active) and 41.2 µM (active) | –
